Source: PubChem (The Scripps Research Institute Molecular Screening Center)
AHR act = human AHR activation. P35869. AHR-responsive luciferase reporter cells, luminescence. activation, % at 5 µM. 320,000 compounds, 2.5% hits. AID 2796; in the data active = activation above about 47%
Target sequence (P35869 whole entry, looked up): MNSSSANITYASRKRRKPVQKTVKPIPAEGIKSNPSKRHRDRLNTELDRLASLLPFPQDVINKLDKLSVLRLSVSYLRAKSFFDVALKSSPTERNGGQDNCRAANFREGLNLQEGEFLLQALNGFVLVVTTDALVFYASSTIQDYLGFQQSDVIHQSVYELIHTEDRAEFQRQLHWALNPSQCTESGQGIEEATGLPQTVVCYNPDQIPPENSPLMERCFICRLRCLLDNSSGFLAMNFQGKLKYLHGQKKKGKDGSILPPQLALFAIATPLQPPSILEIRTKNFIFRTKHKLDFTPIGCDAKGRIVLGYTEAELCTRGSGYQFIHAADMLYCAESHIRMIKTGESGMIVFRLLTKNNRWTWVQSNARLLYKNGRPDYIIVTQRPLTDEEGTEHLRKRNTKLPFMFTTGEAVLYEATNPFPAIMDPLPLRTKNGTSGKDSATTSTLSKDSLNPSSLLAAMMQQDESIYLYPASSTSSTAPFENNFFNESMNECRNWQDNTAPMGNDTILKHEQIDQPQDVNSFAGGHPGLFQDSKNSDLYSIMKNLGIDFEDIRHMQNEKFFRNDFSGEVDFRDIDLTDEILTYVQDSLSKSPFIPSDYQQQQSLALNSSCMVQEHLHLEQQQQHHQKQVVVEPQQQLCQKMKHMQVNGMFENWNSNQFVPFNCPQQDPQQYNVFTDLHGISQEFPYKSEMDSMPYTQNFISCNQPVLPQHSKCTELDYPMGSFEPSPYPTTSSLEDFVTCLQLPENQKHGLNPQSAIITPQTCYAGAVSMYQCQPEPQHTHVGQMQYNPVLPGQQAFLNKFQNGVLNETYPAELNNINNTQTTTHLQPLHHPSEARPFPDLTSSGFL
hcDAF-12 act = H. contortus DAF-12 activation, primary screen | HEK293 hcDAF-12 lit1-tk-luc reporter, luminescence; 0% DMSO, 100% Δ7-dafachronic acid | 370,000 compounds, 1.4% hits | activation, % at 6.8 µM;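 active = activation above the mean of all tested compounds plus 3 SD, cut at about 5.5% in these data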
DAX1 inh-1 = NR0B1 (DAX1) inhibition; HEK293 Gal4-DAX1 luciferase reporter, luminescence; inhibition, % at 6.75 µM; 340,000 compounds, 0.99% hits; AID 504766;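 active = inhibition above the mean over all tested compounds plus 3 SD, cut at about 4.2% in these data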;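 also: inhibition shows as a rise in luminescence from relieved DAX1 repression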
ssDAF12 agonist = activates DAF-12 receptor from parasite S. stercoralis. HEK293 ssDAF-12/GRIP1 lit1-tk-luc reporter, luminescence; % of 3 µM dafachronic acid response. activation, % at 6.8 µM. 370,000 compounds, 1% hits. AID 652126;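 active = activation above the mean over all tested compounds plus 3 SD, cut at about 0.9% in these data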
hgDAF12 agonist = activates the H. glycines DAF-12 receptor ligand-binding domain; activation, % at 6.8 µM; 370,000 compounds, 1.8% hits; HEK293 GAL4-hgDAF12 UAS-luciferase reporter, agonist luminescence; normalized to butyrate control;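 active = activation above a cutoff set at the mean of all screened compounds plus 3 SD, cut at about 10% in these data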
DAX1 inh-2 = DAX1 (NR0B1) inhibition, primary screen; HEK293T StAR-luciferase reporter, SF-1/DAX-1 repression relief; inhibition, % at 6.8 µM; 370,000 compounds, 1.1% hits; AID 652010;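 active = inhibition above the mean over all tested compounds plus 3 SD, cut at about 3.6% in these data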;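 also: higher inhibition means more luminescence from relief of DAX-1 repression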
Large screens that a line does not name were inactive; ! = repeats disagree. Most compounds without a hit are left out; they make up all but 5.7% or so of the library.

Cc1cnc(-c2nnc(N(C)C(=O)c3cccnc3)s2)cn1	none
CCCCC[C@@H](C)N1C[C@@H](COCc2ccccc2)Oc2cc(N3CC[C@H](N(C)C)C3)ccc2S1(=O)=O	DAX1 inh-2 4.1 (no result: AHR act, DAX1 inh-1)
O=C(N/N=C\c1ccc(-c2ccccc2[N+](=O)[O-])o1)C1COc2ccccc2O1 (configuration not stated)	AHR act 64.5
CCOc1ccccc1NC(=O)COC(=O)c1cc[n+]([O-])cc1	DAX1 inh-1 5.4
CCCCCCC(=O)Nc1c(O)c2ccccc2[nH]c1=O	none
Cc1c(/C=C/C(=O)c2ccc(C(C)C)cc2)cnn1C	none
N#CC1=C(N)OC2=C(C(=O)CCC2)C1c1ccccc1 (configuration not stated)	none
COC(=O)c1sccc1NC(=O)c1ccc(C)s1	AHR act 50
Cc1ccc(OCCn2nnc3ccccc32)cc1C	hgDAF12 agonist 13
c1ccc(-c2nc(-c3ccccn3)nc(-c3ccccn3)n2)nc1	none
CCOC(=O)C1=C(COC(=O)/C=C/c2ccc(OCC)c(OC)c2)NC(=O)NC1C (configuration not stated)	none
COc1cccc(-c2nnc(NC(=O)c3ccco3)s2)c1	none
COc1ccc(OC)c(NC(=O)c2cccc3c2C(=O)N(C2CCCCC2)C3)c1	none
COC(=O)CSCc1nc2ccccc2[nH]c1=O	AHR act 63.9, hcDAF-12 act 5.6
COc1ccc2c(c1)CN1C(=O)N(CCc3ccccc3)S(=O)(=O)CC21 (configuration not stated)	none (no result: AHR act, DAX1 inh-1)
Clc1ccc(-c2csc(N/N=C/c3ccc4c(c3)OCO4)n2)cc1	AHR act 63
COc1ccc(Cl)cc1NC(=S)NCCSc1ccc(C)cc1	none
N/C(Cc1ccc(Cl)cc1Cl)=N\OC(=O)c1ccccc1F	hcDAF-12 act 6.0
COc1cc2c(cc1NC(=O)c1cccc([N+](=O)[O-])c1)oc1ccccc12	AHR act 58
CN(C)/C=C(\C#N)C(=O)Nc1ccc(F)c(Cl)c1	ssDAF12 agonist 1.3
Cc1ccc([N+](=O)[O-])cc1-c1ccc(/C=N/NC(=O)CN2CCOCC2)o1	ssDAF12 agonist 0.9
COc1cccc(CNc2ccc3c(c2)ncn3C)c1OC	none (no result: AHR act)
O=C(Nc1ccc(Cl)cc1)c1cncs1	AHR act 68
CC(=O)c1cccc(Nc2cc(C)nc3ccc(C)cc23)c1	none
O=C(CNC(=O)c1ccco1)N/N=C/c1ccc(C(=O)O)cc1	none
Oc1c(/C=N/c2ncn[nH]2)ccc2ccccc12	ssDAF12 agonist 1.2
COc1ccc2nc(NC(=O)CSc3nc4ccccc4o3)sc2c1	DAX1 inh-1 4.7
COC(=O)CNC(=O)CCc1nnc(C2(c3ccc(Cl)cc3)CCC2)o1	DAX1 inh-1 4.4
Cc1cc2nc(-c3ccc(NC(=O)C(C)C)cc3)oc2cc1C	ssDAF12 agonist 1.0, hgDAF12 agonist 11, DAX1 inh-2 3.7
CN(C)/C=C(\C#N)C(=O)Nc1ccc(F)cc1	none
CC(C)CC(=O)Nc1ccccc1N1CCN(c2ccc(F)cc2)CC1	none
C=CCNc1nnc(-c2ccncc2)s1	none
O=C(NC1CCCCCC1)C1CCN(S(=O)(=O)c2cccc3cccnc23)CC1	DAX1 inh-1 6.1
O=C(c1ccc(CSc2nc3ccncc3[nH]2)cc1)N1CCCCCC1	hgDAF12 agonist 13
CCc1ccc(NC(=O)NCC2CCN(Cc3cccc(Cl)c3)CC2)cc1	none
CCC(C)(C(=O)NC1CCCCC1)N(C(=O)C1CCC(=O)N1)c1ccccc1 (configuration not stated)	none
CCn1c(SCC#N)nc2ccccc2c1=O	DAX1 inh-1 5.2
Cc1ccc(Cc2c(-c3cccc(Br)c3)nc3ccc(C)cn23)cc1	hgDAF12 agonist 12 (no result: AHR act, DAX1 inh-1)
Cc1ccc(S(=O)(=O)NCc2ccccc2Br)cc1	none (no result: AHR act, DAX1 inh-1)
COc1cccc(C(=O)N2CCC[C@H]2C(=O)N2CCC[C@H]2C(=O)NCc2ccncc2)c1	none (no result: AHR act, DAX1 inh-1)
Cc1c(Cl)cccc1NC(=O)COC(=O)c1c2c(nc3ccccc13)CCN(Cc1ccccc1)C2	none
CC(=O)c1ccc(NC(=O)c2ccc3nc(C)sc3c2)cc1	none
CCCCOc1ccc(S(=O)(=O)NNC(=O)c2cc3ccccc3o2)cc1	none
O=[N+]([O-])c1cnn(-c2nc(-c3cccs3)cc(C(F)(F)F)n2)c1	DAX1 inh-1 4.7
O=c1[nH]c2ccccc2c(O)c1Cc1ccccc1	DAX1 inh-1 4.7
CCOC(=O)c1cc(-c2csc(N/N=C/c3ccccc3Cl)n2)on1	AHR act 50
COc1nc(-c2ccccc2)ccc1-c1noc(-c2cccs2)n1	AHR act 52
O=C(O)c1cccc(NC(=O)c2ccccc2NC(=O)c2ccco2)c1	none
COc1ccc(-c2[nH]c(-c3ccc(SC)cc3)nc2SCC(=O)Nc2nccs2)cc1	AHR act 52
O=[N+]([O-])c1cccc(/C=N/Nc2nc(C(Cl)(Cl)Cl)nc3ccccc23)c1	AHR act 54
Cc1ccc(NC(=O)NCC2CCN(Cc3cccc(Cl)c3)CC2)cc1Cl	ssDAF12 agonist 1.7
Cc1cc(C)c(NC(=S)NC(=O)c2ccc(-c3ccccc3)cc2)c(C)c1	none
Cc1ccc2sc(NNC(=O)c3cc(=O)c4ccccc4o3)nc2c1C	AHR act 76
Cc1cc(C(=O)N2CCC(CO)(Cc3cccc(C(F)(F)F)c3)CC2)n[nH]1	none
COc1ccc(/C=C/C(=O)Nc2cc(C(F)(F)F)ccc2Cl)cc1	none
O=c1ccnc2n1COCS2	DAX1 inh-1 6.1
COc1ccccc1CC(=O)Nc1cc2oc3ccccc3c2cc1OC	none
Cc1nc2ccc(NC(=O)c3ccco3)cc2s1	hgDAF12 agonist 12
c1cn2cc(CSC3CCCCC3)nc2s1	hgDAF12 agonist 13.2
CCOC(=O)c1c(-c2ccccc2)nc2ccc(C)cn12	none
O=C(COc1nncc2ccccc12)Nc1ccc(F)c(F)c1	DAX1 inh-1 5.7
CCC(CC)c1nc2ccccc2c(=O)[nH]1	none
